DAX1 inh-1 – NR0B1 (DAX1) inhibition; P51843; HEK293 Gal4-DAX1 luciferase reporter, luminescence; inhibition, % at 6.75 µM; 340,000 compounds, 0.99% hits;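 active = inhibition above the mean over all tested compounds plus 3 SD, cut at about 4.2% in these data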;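 also: inhibition shows as a rise in luminescence from relieved DAX1 repression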
ssDAF12 agonist – activators of S. stercoralis DAF-12 nuclear receptor; HEK293 ssDAF-12/GRIP1 lit1-tk-luc reporter, luminescence; % of 3 µM dafachronic acid response; activation, % at 6.8 µM; 370,000 compounds, 1% hits;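 active = activation above the mean over all tested compounds plus 3 SD, cut at about 0.9% in these data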
hcDAF12 agonist – activates DAF-12 receptor from parasite H. contortus | HEK293 hcDAF-12 lit1-tk-luc reporter, luminescence; 0% DMSO, 100% Δ7-dafachronic acid | activation, % at 6.8 µM | 370,000 compounds, 1.4% hits | AID 652067;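 active = activation above the mean of all tested compounds plus 3 SD, cut at about 5.5% in these data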
FXN GAA850 act – increases GAA850 frataxin promoter reporter activity; HEK293 lucGAA850 FXN promoter luciferase reporter, 24 h; percent of 10 µM SAHA response; activation, % at 6 µM; 360,000 compounds, 0.56% hits;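 active = activation above the average of all compounds screened plus 3 SD, cutoff fixed separately per campaign, cut at about 7.5% in these data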
hgDAF-12 ag – agonists of H. glycines DAF-12 nuclear receptor | HEK293 GAL4-hgDAF12 UAS-luciferase reporter, agonist luminescence; normalized to butyrate control | activation, % at 6.8 µM | 370,000 compounds, 1.8% hits | AID 687014;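 active = activation above a cutoff set at the mean of all screened compounds plus 3 SD, cut at about 10% in these data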
DAX1 inh-2 – blocks DAX1 repression of SF-1 activated StAR promoter. 370,000 compounds, 1.1% hits. HEK293T StAR-luciferase reporter, SF-1/DAX-1 repression relief. AID 652010. inhibition, % at 6.8 µM;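 active = inhibition above the mean over all tested compounds plus 3 SD, cut at about 3.6% in these data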;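 also: higher inhibition means more luminescence from relief of DAX-1 repression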
hgDAF12 conf – confirmation of H. glycines DAF-12 agonists; shares compounds with hgDAF-12 ag; HEK293 GAL4-hgDAF12 luciferase reporter, agonist mode; percent of butyrate response; activation, % at 6.8 µM; 3,300 compounds, 80% hits;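 active = mean activation over triplicate wells above the hit cutoff derived from the earlier primary screen, cut at about 11% in these data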
LXRb DAF12 ctr – activates human LXR-beta, counter-screen for DAF-12 agonists. activation, % at 6.8 µM. HEK293 Gal4-LXR luciferase reporter, 24 h. AID 743051. shares compounds with hgDAF-12 ag. 3,300 tested, under 10 active;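 active = mean activation of the triplicate above a set limit carried over from the primary screen, none filed active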
Target sequence (P55055 whole entry, looked up, the tested form may be a part): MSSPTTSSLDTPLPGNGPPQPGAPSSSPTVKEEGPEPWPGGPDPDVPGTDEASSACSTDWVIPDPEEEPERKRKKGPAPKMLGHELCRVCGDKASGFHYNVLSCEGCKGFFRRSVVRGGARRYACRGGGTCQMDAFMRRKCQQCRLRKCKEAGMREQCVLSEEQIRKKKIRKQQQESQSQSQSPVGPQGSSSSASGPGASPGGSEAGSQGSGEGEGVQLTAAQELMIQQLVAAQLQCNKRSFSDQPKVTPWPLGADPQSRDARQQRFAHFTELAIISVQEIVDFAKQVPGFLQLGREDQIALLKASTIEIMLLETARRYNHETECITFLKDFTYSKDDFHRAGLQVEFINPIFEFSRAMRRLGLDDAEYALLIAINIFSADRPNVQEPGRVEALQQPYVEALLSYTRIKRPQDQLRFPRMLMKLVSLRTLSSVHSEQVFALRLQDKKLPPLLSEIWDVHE
A number is an active result; . = inactive; / = not tested or not shown. Most compounds without a hit are left out; they make up all but 4.5% or so of the library.

SMILES	DAX1 inh-1	ssDAF12 agonist	hcDAF12 agonist	FXN GAA850 act	hgDAF-12 ag	DAX1 inh-2	hgDAF12 conf	LXRb DAF12 ctr
CCCCCCCCN1C(=O)[C@@H](CC(=O)N2CCN(C(=O)c3ccco3)CC2)C[C@@]2(C(=O)OC)C1=C[C@H](COCc1ccccc1)O[C@@H]2C	/	.	.	/	.	.	/	/
O=C(Nc1ccc(F)cc1)OC1CC2CC1[C@H]1CCCCN1C2 (stereo not given in full)	/	.	.	/	.	.	/	/
CCc1ccc(-c2cc(C(=O)N/N=C/c3ccccn3)[nH]n2)cc1	4.5	.	.	.	18	.	.	.
O=C(Nc1cccc(C(=O)O)c1)Nc1ccccc1Cl	.	.	.	.	18	.	.	.
O=C(/C=C/c1ccc(Cl)cc1)NC(=S)Nc1ccccc1C(=O)O	.	.	.	.	.	.	/	/
NC1=[N+](Cc2ccccc2)C(Cc2ccccc2)C2C(=C3CCCCC3n3c(=O)n(-c4ccccc4)c(=O)n32)N1 (stereo not given)	/	.	.	/	.	.	/	/
Cc1ccc(NC(=O)c2ccc(F)cc2)nc1	.	.	.	.	15	.	12	.
C/C(=N/NC(=O)c1ccccc1)c1ccc(NC(=O)C(F)(F)F)cc1	.	.	.	.	14	.	.	.
COc1ccccc1Nc1nnc(SCC(=O)Nc2nc(-c3ccc(F)cc3)cs2)s1	.	.	.	.	.	.	/	/
COc1ccccc1-c1noc(-c2ccccc2)n1	.	.	.	.	14	3.7	19	.
O=C1CCCCN1CC(=O)N1CCCC(Nc2ccc(F)cc2)C1 (stereo not given)	.	.	.	.	.	.	/	/
Nc1ccc2cc3ccc(N)cc3nc2c1	/	1.7	32.3	/	27.5	.	.	.
O=C(Nc1ccccn1)c1ccc(Br)s1	.	.	.	.	16	.	13	.
CC(=O)NCCC(=O)Nc1nc2ccc(Oc3ccccc3)cc2s1	.	.	.	.	21.0	.	14.9	.
C[C@@H](O[Si](c1ccccc1)(c1ccccc1)C(C)(C)C)[C@H]1C(=O)N[C@H](Cc2cn(S(=O)(=O)c3ccccc3)c3ccccc23)C(=O)N1C	/	.	.	/	.	/	/	/
CC(C)n1cc(NC(=O)c2cc(-c3ccccc3)on2)cn1	.	.	.	.	14	.	16	.
CC(C)(C)c1cc(NC(=O)C2(C)CCN2C(=O)c2ccccc2CCc2ccccc2)no1 (stereo not given)	/	.	.	.	.	.	/	/
FC(F)(F)c1cccc(-c2nc(-c3ccncc3)no2)c1	.	.	.	.	.	.	/	/
Cc1cc(OCC(=O)Nc2c(C(C)C)cccc2C(C)C)no1	.	.	.	.	20	.	.	.
C[C@@H]1CCCCO[C@@H](CN(C)C(=O)Cc2ccccc2)[C@@H](C)CN([C@H](C)CO)C(=O)c2cc(NC(=O)C3CCCCC3)ccc2O1	.	.	.	.	.	.	/	/
CCOC(=O)[C@@H](NC(=O)[C@@H]1CC=C[C@@H]2CCN(Cc3ccc(Cl)cc3)C(=O)[C@@H]21)C(C)C	/	.	.	/	.	/	/	/
O=C(OCC(=O)N1CCOCC1)c1ccccc1Cc1ccccc1	.	.	6.3	.	17.2	4.1	18.4	.
O=c1cc(-c2ccccc2)oc2cc(O)ccc12	.	.	.	.	15	4.5	12	.
Cc1ccc(C(=O)Nc2cc3c(cc2Cl)OCCCO3)cc1	.	.	.	.	17	.	13	.
O=C(O)c1cc(-c2cccs2)[nH]n1	.	.	.	.	15.2	.	.	.
SMILES	DAX1 inh-1	ssDAF12 agonist	hcDAF12 agonist	FXN GAA850 act	hgDAF-12 ag	DAX1 inh-2	hgDAF12 conf	LXRb DAF12 ctr
Cc1occc1C(=O)O/N=C(\N)c1ccccc1	/	.	.	.	14	.	14	.
O=C(C(=O)N1CCC(CNS(=O)(=O)Cc2ccccc2)CC1)c1cccs1	/	.	.	/	.	.	/	/
CCOc1ccc(-n2c(COc3ccccc3)nnc2SCc2nc3ccccc3[nH]2)cc1	/	.	.	/	.	.	/	/
CCOc1ccc2nc(NC(=O)CCn3cccc3)sc2c1	.	.	.	.	.	.	/	/
COC(=O)[C@]12CCCCC=C1N(Cc1ccc(OC)cc1)C(=O)[C@@H]2CC(=O)NCC1CCCCC1	/	.	.	/	.	.	/	/
O=C(Nc1ccc2c(c1)OCCO2)c1ccc(Cl)c(Cl)c1	7.0	.	.	.	15	.	17	.
C#CCOCCOCCOCCNc1nc(N2CCN(C(=O)Cn3cc(CCCN=C(N)N)nn3)CC2)nc(N2CCN(C(=O)[C@H](CCCCN)n3cc(CCC(=O)O)nn3)CC2)n1	.	.	.	.	.	.	/	/
NC(=O)c1ccc(Oc2ncc(C(F)(F)F)cc2Cl)cc1	.	.	.	.	.	.	/	/
O=C(Nc1ccc(Cl)cc1F)c1ccccc1Br	.	.	.	.	15	4.4	14	.
O=C1c2ccccc2-c2nnc(-c3ccc(F)cc3)cc21	7.1	1.4	6.0	.	15	.	11	.
Cc1nc(C(C)NC(=O)CCc2nnc(CCCc3ccccc3)o2)c(C)s1 (stereo not given)	.	.	.	.	13	.	.	.
O=[N+]([O-])c1ccc(NC(=S)NCc2ccncc2)cc1	.	.	.	.	.	.	/	/
COc1ccccc1C(=O)Nc1ccccn1	.	.	.	.	14	.	13	.
COc1ccc2c(c1)NC(=O)CC(c1ccccc1)=N2	.	.	.	.	.	.	/	/
CN(C)C1=NC[C@H](Cc2ccccc2)N1CC1CCC(C(C)(C)C)CC1 (stereo not given in full)	.	/	/	.	/	/	/	/
O=C(CSc1ncccn1)NC(=O)NC1CCCC1	.	.	.	.	.	.	/	/
Nc1ccccc1NC1=CC(=O)CC(c2ccco2)C1 (stereo not given)	.	.	.	.	13	.	.	.
COCC(C)Nc1ncnc2c1cnn2-c1ccc(Cl)cc1 (stereo not given)	.	.	5.8	.	17.8	4.0	10.7	.
CCc1ccc(NC2=NCC(c3ccccc3)S2)cc1 (stereo not given)	.	.	.	.	13	.	11	.
COc1cc(/C=N/N2CCOCC2)ccc1OCc1ccccc1	.	.	.	.	17.9	.	.	.
Brc1c(CSc2nc3ccccc3s2)nc2ncccn12	.	.	.	.	16.3	.	11.7	.
COc1cccc(-c2nc(=S)c3c(o2)CCCC3)c1	5.1	.	.	.	13	3.7	17	.
Cc1ccc(NC(CC(=O)c2ccccc2)C(=O)O)cc1Cl (stereo not given)	5.4	.	5.6	.	16.2	4.2	27.3	.
C[C@H]1[C@@H](NCc2cccs2)CC[C@@]23CCCN2C(=O)CCC[C@@H]13	/	.	.	/	.	/	/	/
CN(C)/C=N/c1nc(-c2ccc3ccccc3c2)cs1	5.0	.	.	.	18	.	12	.
COc1ccc(-n2ncc3c(NC(C)C)ncnc32)cc1	.	.	.	.	18.9	.	16.7	.
COc1ccc(CCNC(=O)COC(=O)Cc2ccccc2[N+](=O)[O-])cc1	.	.	.	.	.	.	/	/
